Measured values published in PubChem BioAssay.
Calls of active or inactive are those of the source. No rule for the calls is given here.

These compounds were tested against Pantothenate synthetase (Mycobacterium tuberculosis (strain ATCC 25618 / H37Rv)) (UniProt P9WIL5) (assay: Coupled enzyme confirmation of inhibitors against recombinant Mtb PanC (AID 375;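 also: 0% = full reaction with vehicle and 100% = no enzyme background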)). Conditions: coupled enzyme assay; at 10 µM, hits give high values.
Pantothenate synthetase (Mycobacterium tuberculosis (strain ATCC 25618 / H37Rv)), sequence (P9WIL5 whole entry, looked up): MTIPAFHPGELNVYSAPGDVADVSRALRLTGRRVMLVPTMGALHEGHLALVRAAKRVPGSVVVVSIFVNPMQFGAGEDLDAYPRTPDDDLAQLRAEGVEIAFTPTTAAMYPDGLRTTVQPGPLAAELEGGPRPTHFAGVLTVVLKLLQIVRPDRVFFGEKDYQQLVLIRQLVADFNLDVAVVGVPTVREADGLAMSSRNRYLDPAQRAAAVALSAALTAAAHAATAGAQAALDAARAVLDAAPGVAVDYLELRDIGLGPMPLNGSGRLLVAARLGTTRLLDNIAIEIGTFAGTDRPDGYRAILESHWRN
For COc1ccccc1NC(=O)CC(NCc1ccccc1)C(=O)O (centres undefined), the inhibition was 5% (inactive).
For Cc1nc(N2CCOCC2)[nH]c(=O)c1CCC(C)C, the inhibition was 8% (inactive).
CC(=O)Nc1ccc(S(=O)(=O)N2CCC(NC(C)=O)(c3cccc(F)c3)CC2)cc1 was tested, and the inhibition was 0% (inactive).
With O=c1ccc2cc3c([nH]c4ccc(Br)cc43)oc-2c1O the inhibition was 0% (inactive).
In the case of NC(=O)c1cccc2c1C(=O)N(C1CCCCC1)C2, the inhibition is reported as 0% (inactive).
In the case of Cc1ccccc1NC(=O)Cc1nnc(SCC(=O)N2CCN(c3ccccc3)CC2)n1C, the inhibition is reported as 4% (inactive).
For COC(=O)c1ccccc1NC(=O)Cn1c(-c2nonc2N)nc2ccccc21, the inhibition was 0% (inactive).
CCN(CC)C(=O)c1ccc(O)c(OC)c1 was tested, and the inhibition was 0% (inactive).
CCCCC(=O)O[C@H]1CC[C@H]2[C@@H]3CCc4cc(O)ccc4[C@H]3CC[C@]12C was tested, and the inhibition was 6% (inactive).
For O=C(C1CCCCC1)N1CC(=O)N2CCc3ccccc3C2C1 (centres undefined), the inhibition was 3% (inactive).
CCCN(CCC)CCCNS(=O)(=O)c1ccc2c(c1)oc(=O)n2C was tested, and the inhibition was 0% (inactive).
In the case of CC1C=CC(C)C(C(=O)O)C1C(=O)O (centres undefined), the inhibition is reported as 0% (inactive).
In the case of [O-][n+]1c2ccc3nonc3c2nn1-c1ccccc1Cl, the inhibition is reported as 0% (inactive).
COc1cc(OC)c(C(=O)Nc2ccc(N(C)C)cc2)cc1OC was tested, and the inhibition was 4% (inactive).
In the case of COC(=O)C1=C(C)NC2=C(C(=O)CCC2)C1c1coc2ccccc2c1=O (centres undefined), the inhibition is reported as 6% (inactive).
In the case of CCSc1nc(N)c(C#N)c(-c2ccccc2Cl)c1C#N, the inhibition is reported as 6% (inactive).
O=S(=O)(c1ccc(F)cc1)N1CCC(N2CCCC2)CC1 was tested, and the inhibition was 0% (inactive).
For O=C(CCN1C(=O)COc2ccccc21)NCCN1CCN(c2cccc(Cl)c2)CC1, the inhibition was 0% (inactive).
For COc1ccccc1NC(=O)C1=C(C)NC(SCC(=O)c2ccc(C)cc2)=C(C#N)C1c1ccco1 (centres undefined), the inhibition was 0% (inactive).
With COC(=O)Cc1c(C)nc2nc(-c3ccco3)[nH]n2c1=O the inhibition was 2% (inactive).
In the case of Cc1ccc(NC(=O)C2CCCN2S(=O)(=O)c2cccc3cccnc23)cc1F (centres undefined), the inhibition is reported as 0% (inactive).
For O=C1c2ccccc2-c2ccc(C(=O)N3CCOCC3)cc21, the inhibition was 0% (inactive).
CC(NC(=O)Nc1ccccc1)C(c1cccs1)N1CCOCC1 (centres undefined) was tested, and the inhibition was 0% (inactive).
In the case of CCNc1nc(NC(C)C)nc(N(C#N)CCOc2ccc(Cl)cc2Cl)n1, the inhibition is reported as 7% (inactive).
For Cc1ccc(N2CCN(CCc3nc4cc(NS(C)(=O)=O)ccc4n3C)CC2)cc1, the inhibition was 0% (inactive).
With CCOC(=O)CSc1nc2ccccc2c(=O)n1CCN1CCOCC1 the inhibition was 0% (inactive).
Fc1cccc(Nc2cc(-n3cccn3)ncn2)c1 was tested, and the inhibition was 3% (inactive).
In the case of CCCc1ccc(Oc2cn[nH]c2-c2ccc(O)c(C)c2O)cc1, the inhibition is reported as 0% (inactive).
With O=C(CCCCC(=O)NCc1cccs1)NCc1cccs1 the inhibition was 8% (inactive).
Cc1nc2ccc(S(=O)(=O)NC(C(=O)N3CCCC3)C(C)C)cc2s1 (centres undefined) was tested, and the inhibition was 0% (inactive).
In the case of COC(=O)c1cc2oc(C)cc2n1CC(=O)Nc1ccc(C)c(C)c1, the inhibition is reported as 0% (inactive).
O=C(Cn1c(SCC(=O)N2CCCc3ccccc32)nc2ccccc21)N1CCCC1 was tested, and the inhibition was 0% (inactive).
COc1ccccc1N1C(=O)CC(Sc2nc(C)cc(C)n2)C1=O (centres undefined) was tested, and the inhibition was 0% (inactive).
O=C(Nc1ccccc1)c1cccc(N2CCCC2=O)c1 was tested, and the inhibition was 6% (inactive).
In the case of O=C(NCCN1CCOCC1)c1csc2c1CCCC2, the inhibition is reported as 0% (inactive).
For CN(c1cccc(NS(=O)(=O)c2cccs2)c1)S(C)(=O)=O, the inhibition was 0% (inactive).
With COc1ccc(Nc2ncc3c(n2)CC(c2ccc(OC)cc2)CC3=O)cc1 (centres undefined) the inhibition was 3% (inactive).
In the case of Cc1nc(=S)n(-c2ccccc2)[nH]1, the inhibition is reported as 0% (inactive).
Cc1cc(C(=O)Nc2ccccc2C#N)n(-c2ccccc2)n1 was tested, and the inhibition was 0% (inactive).
